From PubChem BioAssay (NCI)
Where “and” joins values, the source holds several entries; their conditions need not be identical. Equal values may be shown once. Compounds without any hit were thinned out: in the full panel of roughly 83,000, 20% have a hit.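 Treatment: one concentration, 48 hours, 96-well format. Scoring: percent growth, with anything below 10 considered active.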 Calls of active or inactive are those of the source.

Tests used:
Experiment in all cases: NCI-60 one-dose screen, 48 h (100 = growth as untreated, 0 = no growth, -100 = all killed)
Conditions in all cases: 10 µM unless noted
[1] = tested on: HCT-15 colon
[2] = tested on: HT29 colon
[3] = tested on: SNB-75 CNS
[4] = tested on: SNB-19 CNS
[5] = tested on: U251 CNS
[6] = tested on: PC-3 prostate
[7] = tested on: SK-MEL-5 melanoma
[8] = tested on: UACC-62 melanoma
[9] = tested on: LOX IMVI melanoma
[10] = tested on: SK-MEL-28 melanoma

| SMILES | growth [1] | growth [2] | growth [3] | growth [4] | growth [5] | growth [6] | growth [7] | growth [8] | growth [9] | growth [10] |
| --- | --- | --- | --- | --- | --- | --- | --- | --- | --- | --- |
| COC(=O)/C=C1/SC(=Nc2ccc([N+](=O)[O-])cc2)N(CCc2c[nH]c3ccccc23)C1=O | 29.9% (inactive) | 51.8% (inactive) | 84.3% (inactive) | 69.2% (inactive) | 46.9% (inactive) | 63.4% (inactive) | 84.9% (inactive) | 51% (inactive) | -9.3% (active) | 76.8% (inactive) |
| C=C(CNCCO)[C@@H]1CC[C@]2(CO)CC[C@]3(C)[C@H](CC[C@@H]4[C@@]5(C)CCC(NCCc6ccc(O)cc6)C(C)(C)[C@@H]5CC[C@]43C)[C@@H]12 (stereo not given in full) | -88.4% (active) | -68.7% (active) | -97.8% (active) | -72.9% (active) | -92.7% (active) | -43.4% (active) | -95.3% (active) | -81.5% (active) | -89.8% (active) | -94.1% (active) |
| CCOC(=O)c1c(-c2ccc(C)cc2)c(C#N)c(=O)n(-c2cccc(C(F)(F)F)c2)c1N | 101% (inactive) | 111% (inactive) | 76.3% (inactive) | 88.8% (inactive) | 102% (inactive) | 110% (inactive) | 101% (inactive) | 99% (inactive) | 96.9% (inactive) | 102% (inactive) |
| CC(=O)c1c(C)nc2ccccc2c1/C=C/c1cccc(C)c1 | 31.3% (inactive) | 18.5% (inactive) | 60% (inactive) | 74.1% (inactive) | 49.8% (inactive) | 65.8% (inactive) | 54.3% (inactive) | 47.8% (inactive) | 42% (inactive) | 75% (inactive) |
| CCN(CC)/C([O-])=c1\cccc\c1=C1\N=C(c2ccccc2)N=C1[n+]1ccc(-c2ccccc2)cc1 | 101% (inactive) | 106% (inactive) | 93.7% (inactive) | 99.5% (inactive) | 97.7% (inactive) | 92.8% (inactive) | 93.8% (inactive) | 93.6% (inactive) | 91.6% (inactive) | 106% (inactive) |
| COc1ccc(C2Nc3nc(SC)nc(N)c3N=C3c4ccccc4CCC32)cc1 (stereo not given) | 75.9% (inactive) | 69.9% (inactive) | 92.5% (inactive) | 104% (inactive) | 95% (inactive) | 54.7% (inactive) | 80.2% (inactive) | 85.3% (inactive) | 89.9% (inactive) | 103% (inactive) |
| CCN(CC)CC#CCOC(=O)[C@]1(C)CCC[C@]2(C)c3ccc(C(C)C)cc3CC[C@@H]12 | 52.4% (inactive) | 46.5% (inactive) | 97.5% (inactive) | 92% (inactive) | 79.7% (inactive) | 64.3% (inactive) | 77.1% (inactive) | 71.8% (inactive) | 92.6% (inactive) | 84.8% (inactive) |
| Cc1ccc(C(=O)Nc2ccc(CN3CCN(C)CC3)c(C(F)(F)F)c2)cc1C#Cc1cnc(N)cc1C#N | -69.8% (active) | -65.1% (active) | -81.1% (active) | 3.23% (active) | -73.6% (active) | -33.9% (active) | -86.5% (active) | -38.5% (active) | -90.1% (active) | -83.3% (active) |
| Clc1ccc(/C=N\N2CCCCCC2)cc1 | 95.7% (inactive) and 92.9% (inactive) | 101% (inactive) and 84.9% (inactive) | 100% (inactive) and 110% (inactive) | 96.4% (inactive) and 109% (inactive) | 92.3% (inactive) and 98.5% (inactive) | 105% (inactive) | 98.2% (inactive) and 106% (inactive) | 92.1% (inactive) and 104% (inactive) | 102% (inactive) | 104% (inactive) and 107% (inactive) |
| O=c1c2c([nH]c3ccccc13)CCCC2 | 94.8% (inactive) and 23.8% (inactive) | 102% (inactive) and 2.59% (active) | 33.5% (inactive) | 102% (inactive) and 56.9% (inactive) | 97.4% (inactive) and 24.3% (inactive) | 85.3% (inactive) and 57.9% (inactive) | 99.3% (inactive) and 37.5% (inactive) | 89.6% (inactive) and 53.7% (inactive) | 102% (inactive) and 37.3% (inactive) | 106% (inactive) and 53.8% (inactive) |
| CCOC(=O)c1cnn(CC(O)CC)c1NC(=O)NCc1ccccc1C(F)(F)F (stereo not given) | 103% (inactive) | 86.5% (inactive) | 96% (inactive) | 104% (inactive) | 101% (inactive) | 90.8% (inactive) | 97.6% (inactive) | 88.5% (inactive) | 95.5% (inactive) | 108% (inactive) |
| CCN(CC)CCCN1C(=O)c2c(c(C)c3c(oc4cc(OC)ccc43)c2C)C1=O | 80.6% (inactive) | 86.9% (inactive) | 146% (inactive) | 99.1% (inactive) | 103% (inactive) | 85.3% (inactive) | 77.6% (inactive) | 102% (inactive) | 87.7% (inactive) | -82.6% (active) |
| Cn1cc(-c2nc3c(F)cc4[nH]ncc4c3c3c2CCCC3)c(C(F)F)n1 | 66.6% (inactive) | 68.4% (inactive) | 57.6% (inactive) | 71.2% (inactive) | 80.5% (inactive) | 29% (inactive) | 65.4% (inactive) | 51.9% (inactive) | 62.6% (inactive) | 80.8% (inactive) |
| COc1ccc(-c2nc(Cl)c3c(C)nn(-c4ccc(F)cc4)c3n2)cc1 | 110% (inactive) | 98.3% (inactive) | 104% (inactive) | 99.7% (inactive) | 96.5% (inactive) | 89.6% (inactive) | 100% (inactive) | 100% (inactive) | 101% (inactive) | 110% (inactive) |
| N#CSc1c[nH]c2ccc(/C=C/C(=O)/C=C(/C=C/c3ccc4[nH]cc(SC#N)c4c3)OB(F)F)cc12 | -73.7% (active) | -53.6% (active) | 18% (inactive) | 38.2% (inactive) | -27% (active) | -22.5% (active) | 9.1% (active) | -43% (active) | -91.4% (active) | -1.41% (active) |
| Nc1n[nH]c2cccc(C#Cc3cccc(C(=O)Nc4ccc(CN5CCOCC5)c(C(F)(F)F)c4)c3)c12 | 22.5% (inactive) | 17.4% (inactive) | 52.9% (inactive) | 75.2% (inactive) | 40.3% (inactive) | 29.5% (inactive) | 17.5% (inactive) | 5.89% (active) | 6.76% (active) | 14.5% (inactive) |
| O=c1c(/C=C/c2ccco2)nnc2sc(Nc3ccc(Cl)cc3)nn12 | 108% (inactive) | 93.5% (inactive) | 79.9% (inactive) | 94.2% (inactive) | 108% (inactive) | 92.2% (inactive) | 93.5% (inactive) | 92.4% (inactive) | 97.6% (inactive) | 108% (inactive) |
| CCOC(=O)c1cnn(-c2ccc(S(N)(=O)=O)cc2)c1N | 108% (inactive) | 102% (inactive) | 78.1% (inactive) | 100% (inactive) | 103% (inactive) | 103% (inactive) | 113% (inactive) | 97.5% (inactive) | 96.9% (inactive) | 106% (inactive) |
| CC(=NCc1ccccc1)c1ccc(O)cc1O | 101% (inactive) | 104% (inactive) | 83.2% (inactive) | 103% (inactive) | 101% (inactive) | 81.7% (inactive) | 95% (inactive) | 88.1% (inactive) | 94.1% (inactive) | 103% (inactive) |
| COc1ccc(C/C(C)=C(/c2ccc(OCCN3CCCCCC3)cc2)c2ccc(OC(=O)c3ccccc3)cc2)cc1 | 100% (inactive) | 89.9% (inactive) | 110% (inactive) | 102% (inactive) | 107% (inactive) | 101% (inactive) | 109% (inactive) | 99.1% (inactive) | 90.7% (inactive) | 106% (inactive) |
| Cc1cnc(C(=O)NNc2nc3sc4c(c3c(=O)[nH]2)C(C)CCC4)cn1 (stereo not given) | 26% (inactive) | 27.9% (inactive) | 36.8% (inactive) | 22.3% (inactive) | 10.4% (inactive) | 29.7% (inactive) | -38.1% (active) | 8.87% (active) | 0.703% (active) | 23.3% (inactive) |
| COc1ccc(-c2cc(-c3cccc(Cl)c3)c(C#N)c(=O)[nH]2)c(OC)c1 | 97.7% (inactive) | 118% (inactive) | 72.7% (inactive) | 94.2% (inactive) | 96.4% (inactive) | 92.3% (inactive) | 94.2% (inactive) | 90.7% (inactive) | 101% (inactive) | 92.2% (inactive) |
| Nc1ncc(-c2ccc3ncnc(N4CCc5ccc(Cl)cc54)c3c2)cc1C(F)(F)F | 14.9% (inactive) | 9.27% (active) | -23.4% (active) | 32.7% (inactive) | 28.4% (inactive) | 15.4% (inactive) | 22.6% (inactive) | 10.5% (inactive) | 11.7% (inactive) | 28.7% (inactive) |
| CCCCCCCCN(CCCCCCCC)CC(O)c1cc(Cl)ccc1OC (stereo not given) | 61.8% (inactive) | 38.7% (inactive) | 76.5% (inactive) | 91.2% (inactive) | 78.6% (inactive) | 71.9% (inactive) | 56% (inactive) | 64.6% (inactive) | 13.1% (inactive) | 80.5% (inactive) |
| O/N=C(/c1ccccc1)c1ccc2c3c(cccc13)CC2 | 84.7% (inactive) and 77.3% (inactive) | 97.5% (inactive) and 86.4% (inactive) | 74.8% (inactive) and 58.4% (inactive) | 98.5% (inactive) and 94.1% (inactive) | 90.1% (inactive) and 89.3% (inactive) | 80% (inactive) and 77.5% (inactive) | 98.1% (inactive) and 91.1% (inactive) | 84.6% (inactive) and 74.7% (inactive) | 89.6% (inactive) and 89.1% (inactive) | 92.8% (inactive) and 87.5% (inactive) |
